Measurements: PubChem BioAssay AID624330 (Southern Research Specialized Biocontainment Screening …, 2012)
In all, about 340,000 compounds went through this assay and about 2,100 (0.62%) were called active.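 The calls were made as follows: active = first-screen hits whose inhibition reached a set limit at any dose in the follow-up dose series; inconclusive = inhibition above the set first-screen limit but never retested; inactive = the rest.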 The list is a sample of the results. Measured potencies and affinities stand elsewhere.

Biological target: Rac GTPase-activating protein 1 (Homo sapiens) (UniProt Q9H0H5)
Experiment: MgcRacGAP GTPase-activating activity inhibitors, confirmation, biochemical, ADP Hunter fluorescence, primary and confirmatory (AID 624330);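 also: fluorescence reports GDP produced by GAP-driven GTP hydrolysis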
Conditions: MgcRacGAP-stimulated Rac1 GTP hydrolysis, at 30 µM, stronger effect = higher value, GST-tagged Rac1 F28L mutant substrate

Rac GTPase-activating protein 1 (Homo sapiens), sequence (Q9H0H5 whole entry, looked up): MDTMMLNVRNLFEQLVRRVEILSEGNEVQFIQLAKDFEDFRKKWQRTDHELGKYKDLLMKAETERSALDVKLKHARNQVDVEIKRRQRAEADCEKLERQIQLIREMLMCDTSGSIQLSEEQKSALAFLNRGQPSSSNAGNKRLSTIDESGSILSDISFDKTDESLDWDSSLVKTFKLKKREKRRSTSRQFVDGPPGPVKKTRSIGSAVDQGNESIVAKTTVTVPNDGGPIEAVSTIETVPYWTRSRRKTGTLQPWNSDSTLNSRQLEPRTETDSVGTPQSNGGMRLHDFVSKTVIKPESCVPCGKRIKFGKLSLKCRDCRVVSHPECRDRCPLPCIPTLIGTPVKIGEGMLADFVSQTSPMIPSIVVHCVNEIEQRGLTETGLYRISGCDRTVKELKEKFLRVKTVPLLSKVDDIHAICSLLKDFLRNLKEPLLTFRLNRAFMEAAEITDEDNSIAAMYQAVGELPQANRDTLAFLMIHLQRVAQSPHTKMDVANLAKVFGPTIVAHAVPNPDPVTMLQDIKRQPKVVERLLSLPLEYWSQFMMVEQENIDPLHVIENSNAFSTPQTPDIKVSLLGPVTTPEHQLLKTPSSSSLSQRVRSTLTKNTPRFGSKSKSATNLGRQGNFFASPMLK

inhibition, inactive:
O=C(Nc1ccc(C(F)(F)F)cc1)C1CC(=O)N(c2ccc3c(c2)OCCO3)C1 (stereo not given) 11.2%
[O-]/C(=C(\C(=S)Nc1cccc2ccccc12)[n+]1ccccc1)c1ccc(OC(F)F)cc1 8.46%
O=C(COC(=O)c1ccccc1O)Nc1ccc(OC(F)F)cc1 6.22%
Cc1ccc(S(=O)(=O)C2CCCCC2=O)cc1 (stereo not given) 12.8%
Nc1ccc(CCC(=O)N2CCCC2)cc1 3.67%
O=[N+]([O-])c1cccc(/C=N/NS(=O)(=O)c2ccccc2)c1 3.56%
O=C(CNC(=O)c1cccc(F)c1)N/N=C/c1cccc([N+](=O)[O-])c1 4.45%
Cc1ccc(S(=O)(=O)N/N=C/c2ccc(O)c(O)c2)cc1[N+](=O)[O-] 30.2%
COc1cc(/C=N/NC(=O)c2cccc([N+](=O)[O-])c2)cc(OC)c1O 6.29%
COc1cc(/C=N/NS(=O)(=O)c2ccc(C)c([N+](=O)[O-])c2)cc([N+](=O)[O-])c1O 22.1%
CCN(CC)c1ccc(/C=N/NS(=O)(=O)c2cccc([N+](=O)[O-])c2)cc1 23.2%
Cc1c(Cl)c([N+](=O)[O-])nn1Cc1ccc(C(=O)N/N=C\c2cccc(Br)c2)o1 6.83%
Cc1c(Cl)c([N+](=O)[O-])nn1Cc1ccc(C(=O)N/N=C\c2ccccn2)o1 3.44%
O=C(C1CCN(S(=O)(=O)N2CCCCC2)CC1)N1CCCCC1 6.28%
CC1=C(C(=O)N2CCCC(CCC(=O)NCc3ccc(F)c(F)c3)C2)OCCO1 (stereo not given) 6.22%
COc1ccc(/C=N/NC(=O)c2cccc([N+](=O)[O-])c2)cc1OC 7.73%
COc1ccc(/C=N/NC(=O)c2cccc([N+](=O)[O-])c2)cc1O 8.06%
Cc1cccc(NC(=O)CSc2nnc(CNC(=O)c3cccs3)o2)c1C 8.9%
CC(C)NC(=O)CSCc1c(F)cccc1Cl 9.25%
Cc1ccc(-c2nc3ccccn3c2NCc2ccc3c(c2)OCO3)cc1 11.7%
Cc1ccn2c(NCc3ccc4c(c3)OCO4)c(-c3ccc(O)cc3)nc2c1 15.5%
Cc1ccc(-c2nc3cnccn3c2Nc2ccc3c(c2)OCO3)cc1 24.2%
Oc1ccc(-c2nc3ccccn3c2NCc2ccc3c(c2)OCO3)cc1 24.6%
Oc1ccc(-c2nc3ncccn3c2Nc2ccc3c(c2)OCCO3)cc1 11.9%
Cc1cccc(Nc2c(-c3ccc(N4CCOCC4)cc3)nc3ncccn23)c1 7.86%
S=C1NC[C@H](CC2CCCCC2)N1CC1CCCCC1 5.21%
COc1c(C)cc(C(=O)C2CCCN(Cc3cccc4nccnc34)C2)cc1C (stereo not given) 5.94%
CCCNC(=O)Nc1nnc(C2CC2)s1 2.83%
Cc1ccc(C(=O)NCCc2ccccc2)cc1S(=O)(=O)N1CCOCC1 1.5%
CCCN(CCC)CCNC(=O)c1cc2c(-c3ccc(Cl)cc3)nn(C)c2s1 31.8%
CCN(CC)CCCNC(=O)c1cc2c(-c3ccc(Cl)cc3)nn(C)c2s1 15.3%
CCOc1ccc(-c2nnc(SCC(=O)O)n2Cc2ccccc2)cc1 8.65%
COc1ccc(C)cc1NC(=O)C(NCC1CCCO1)c1ccccc1 (stereo not given) 6.45%
COc1ccc(C)cc1NC(=O)CNC(c1ccccc1)c1ccccc1 1.89%
CCOc1ccc(-c2csc(NC(=O)c3cccc(N4C(=O)CCC4=O)c3)n2)cc1 1.94%
COc1ccc(Cl)cc1NC(=O)NN1CCN(C)CC1 9.05%
COc1cccc(-c2c(C(=O)N/N=C(\C)c3ccco3)nnn2-c2nonc2N)c1 3.24%
C(=N\N=C\c1cccs1)/c1cccs1 3.75%
Cc1nnc(C)n1/N=C/c1cccs1 17.6%
c1cncc(-c2nnc3n2N=C(c2cccs2)CS3)c1 7.37%
Cc1nnc(C)n1/N=C/c1cccc([N+](=O)[O-])c1 0.71%
Cc1ccc(-c2n[nH]c(=S)n2/N=C/c2cccs2)cc1 25.8%
S=c1[nH]nc(-c2cccnc2)n1/N=C/c1ccc(Br)s1 8.12%
Cc1ccc(/C=N/n2c(C)nnc2C)s1 5.21%
O=[N+]([O-])c1ccc(/C=N/n2c(-c3cccnc3)n[nH]c2=S)cc1 14.5%
O=C(CCNC(=O)c1ccco1)NCc1ccc(C(=O)O)cc1 10.3%
O=C(NCc1cccnc1)c1ccc([N+](=O)[O-])cc1 6.96%
CC1(C)CC(=O)C2=C(C1)NC(SCC(N)=O)=C(C#N)C21CCCCC1 7.26%
Cc1ccccc1OCCn1cnc2c(N)ncnc21 -13%
CCOc1ccc(OCCn2c(S(=O)(=O)O)nc3c(N)ncnc32)cc1 12.6%
CC(C)Oc1ccc(OCCn2c(S(=O)(=O)O)nc3c(N)ncnc32)cc1 2.7%
Cc1ccccc1OCCn1c(S(=O)(=O)O)nc2c(N)ncnc21 9.98%
CN1CCN(C(=O)CSc2cc(=O)n(C)c3ccccc23)CC1 6.45%
CCOC(=O)N1CCC(NC(=O)C(CC(C)C)NC(=O)C2CCCCC2)CC1 (stereo not given) 9.57%
Cc1ccc(S(=O)(=O)N2CCC(C(=O)NCCc3ccccn3)CC2)cc1 -0.14%
COc1cc(/C=C2\SC(N)=NC2=O)cc(Br)c1O 29.2%
COc1cc(/C=C2/SC(=S)N(Cc3ccccc3)C2=O)cc(Cl)c1O 10%
COc1ccc(Br)cc1C(=O)NC(=S)Nc1ccc(Cl)c(C(=O)O)c1 5.62%
COc1ccc(/C=C2\SC(N)=NC2=O)cc1Cl 1.73%
COc1cc(/C=C2\SC(c3ccccc3)=NC2=O)cc(Cl)c1O 27.3%
COc1ccc(Br)cc1/C=C/C(=O)NC(=S)Nc1ccc(Cl)c(C(=O)O)c1 6.62%
CC1CCCCN1C(=O)c1ccc(CS(=O)(=O)Cc2ccccc2)cc1 (stereo not given) 8.5%
CCN1CCN(C(=O)c2[nH]c3ccc(OC)cc3c2C)CC1 6.11%
Cc1ccc(S(=O)(=O)NCCc2c[nH]c3ccccc23)cc1 4.49%
COc1ccc(CCNC(=O)CCn2c(=O)c3cccn3c3ccc(F)cc32)c(OC)c1OC 12.9%
O=C1NCC(COc2cccc3ccccc23)O1 (stereo not given) -1.12%
Cn1c(O)c(N=NC(=O)CNC(=O)c2cccnc2)c2ccccc21 4.23%
CCN1C[C@@H]2[C@@H]3C(=O)N(Cc4ccccc4)C(=O)[C@@H]3[C@](C)(C1=O)N2C(=O)c1ccc(Br)cc1 7.24%
O=C(CNC(=O)c1ccc(Br)o1)Nc1ccc(F)c(S(=O)(=O)N2CCOCC2)c1 5.58%
Clc1ccc(C=NN2CCCCCC2)cc1 -2.87%
Clc1ccc(/C=N/N2CCCCC2)cc1 7.04%
CCOc1ccc(NC(=O)C(C)Oc2ccccc2C(=O)Nc2ccc(C)c(Cl)c2)cc1 (stereo not given) 5.67%
CC1(NC(=O)NCc2ccccc2)CCS(=O)(=O)C1 (stereo not given) 10.2%
O=C(c1cccc(Cl)c1)N1CCC(c2nc3ccccc3[nH]2)CC1 9.71%
O=NC1=C(c2c(O)[nH]c3ccccc23)CCCC1 5.2%
O=C1C(c2c(O)[nH]c3ccccc23)=Nc2ccccc21 8.12%
Cc1ccc(NC(=O)COc2nc(C)cs2)cc1 4.7%
CC(=O)C[C@H](O)CC(=O)[C@H]1OC(=O)CC/C=C\Cc2ccccc21 5.25%
COc1cc(CNCc2ccc(C)cc2)cc(OC)c1OC 22.2%
COc1ccc(CNCc2ccccc2C(F)(F)F)cc1 29.7%
COc1cc(CNCc2ccc(OC)c(OC)c2OC)cc(OC)c1 15.6%
COc1cc(CNCc2cccc3ccccc23)cc(OC)c1 25.2%
CCCCn1c(N)c(N(CC(C)C)C(=O)c2cccc(S(=O)(=O)N(C)c3ccccc3)c2)c(=O)[nH]c1=O 5.29%
CCOC(=O)CC(NC(=O)c1ccccc1)c1ccc(OC)cc1 (stereo not given) 3.97%
COCCNC(=O)c1cccc(OC2CCN(Cc3ccccc3OCCO)CC2)c1 11.3%
O=C(NC(=S)N1CCCCCC1)c1ccccc1 2.51%
COc1cc2oc(-c3ccc(O)cc3)cc(=O)c2c(O)c1OC 18.1%
COc1c(O)cc2oc(-c3ccc(O)cc3)cc(=O)c2c1O 10.2%
CS(=O)(=O)N(Cc1ccco1)CC(O)Cn1cc(C=O)c2ccccc21 (stereo not given) 8.31%
CCN(CC(=O)Nc1cc(C)c(Cl)cc1OC)CC(=O)NC1CCS(=O)(=O)C1 (stereo not given) 8.4%
COc1ccc(Cl)cc1NC(=O)CN(C)C1CCS(=O)(=O)C1 (stereo not given) 6.99%
COCCNC(=O)CSc1ncnc2sc(-c3ccccc3)cc12 6.39%
COCCn1c(=NC(=O)c2ccc(S(=O)(=O)N3CCOCC3)cc2)sc2cc(S(N)(=O)=O)ccc21 8.39%
FC(F)(F)c1cnc2c(-c3ccc(Cl)cc3Cl)noc2c1 10.7%
CO/N=C/C(C(C)=O)C(=O)Nc1ccc(Cl)cc1Cl (stereo not given) 1.68%
